{"source": "PubChem BioAssay AID493244", "about": "(The Scripps Research Institute Molecular Screening Center, 2011)", "note": "Where “and” joins values, the source holds several entries; their conditions need not be identical. Identical values can stand only once. About 390 (0.11%) of roughly 340,000 compounds were called active. The sample as a whole holds a higher share of actives than the screen did. Unmarked numbers belong to inactive results.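 The calls were made as follows: active = inhibition above the mean inhibition of all tested compounds plus 3 SD (cut at about 17% in these data); inactive = the rest.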", "data": [{"molecular_target": "Troponin I, cardiac muscle (Homo sapiens) + Troponin T, cardiac muscle (Homo sapiens) + Troponin C, slow skeletal and cardiac muscles (Homo sapiens) (UniProt P19429+P45379+P63316)", "test": "cardiac RTF calcium sensitivity inhibitors, primary screen, biochemical, IANBD-TnC fluorescence, EC70 calcium (AID 493244);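 also: assay run at fixed EC70 calcium of 1.6 mM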", "conditions": "IANBD-labeled cardiac RTF, Ca2+ fluorescence; at 7.15 µM; stronger effect = higher value", "values": [{"smiles": "COc1ccc(NC(=O)CCC(=O)Nc2nnc(C3CCCCC3)s2)cc1", "inhibition": "-6.36%"}, {"smiles": "COC(=O)CN(c1cccc(C(C)=O)c1)S(C)(=O)=O", "inhibition": "-2.17%"}, {"smiles": "CC(=O)C1C(c2ccc(Cl)cc2)c2c(n[nH]c2C)CC1(C)O", "note": "(stereo not given)", "inhibition": "-5.53%"}, {"smiles": "COc1ccc(-n2c(C)cc(C(=O)CN3C(=O)NC4(CCc5ccccc54)C3=O)c2C)cc1", "note": "(stereo not given)", "inhibition": "-0.58%"}, {"smiles": "O=C(Nc1ccccc1)c1nnsc1S(=O)(=O)c1ccc(Cl)cc1", "inhibition": "-4.97%"}, {"smiles": "Cc1cc(NC(=O)CCC(=O)N(CC(=O)NCC2CCCO2)c2ccccc2C)no1", "note": "(stereo not given)", "inhibition": "-4.7%"}, {"smiles": "CCN(CC(=O)Nc1c(F)cccc1F)C(=O)c1ccc(-c2ccc(C(C)=O)cc2)o1", "inhibition": "1.58%"}, {"smiles": "CCOC(=O)C(C)Oc1cccc2c(=O)n(CC(=O)NCCc3ccc(OC)c(OC)c3)ccc12", "note": "(stereo not given)", "inhibition": "-4.75%"}, {"smiles": "CCCOc1ccc(N2C(=O)CC(N(CCc3ccc(S(N)(=O)=O)cc3)C(C)=O)C2=O)cc1", "note": "(stereo not given)", "inhibition": "11.4%"}, {"smiles": "CSc1ncnc2c1ncn2CC(=O)C1CCC2C3CCC4=CC(=O)CCC4(C)C3CCC12C", "note": "(stereo not given)", "inhibition": "-3.91%"}, {"smiles": "Cc1ccc2c(c1)N(CC(=O)N1CCCC(C)C1)C(=O)CO2", "note": "(stereo not given)", "inhibition": "-10.6%"}, {"smiles": "Cc1cc(C)cc(N(CC(=O)NC2CCCC2)C(=O)CCC(=O)Nc2cc(C)on2)c1", "inhibition": "-4.35%"}, {"smiles": "COc1ccc(C(=O)NC2CC2)cc1OC1CCN(C/C=C/c2ccccc2)CC1", "inhibition": "0.64%"}, {"smiles": "CN(CC1CCCO1)S(=O)(=O)c1ccc(C(=O)Nc2ccc(F)cc2)cc1", "note": "(stereo not given)", "inhibition": "1.44%"}, {"smiles": "CCOC(=O)C1Cn2c(nc3c(c2=O)C(C)(CC)Cc2ccccc2-3)S1", "note": "(stereo not given)", "inhibition": "-5.87%"}, {"smiles": "Cc1ccc(OC(=O)CCC(=O)Nc2ccc(Br)cc2)cc1", "inhibition": "-3.9%"}, {"smiles": "NC1=NC(c2ccc([N+](=O)[O-])cc2)N(c2ccc(F)cc2)C(N)=N1", "note": "(stereo not given)", "inhibition": "4.59%"}, {"smiles": "COC(=O)CCc1sc(Nc2ccc(Br)cc2)nc1-c1ccc(OC)cc1", "inhibition": "20.8% (active)"}, {"smiles": "Cc1ccccc1N(C(=O)Cc1cccs1)C(C(=O)NC1CCCCC1)c1cn(C)nc1C", "note": "(stereo not given)", "inhibition": "-6.48%"}, {"smiles": "O=C1c2ccccc2C(Nc2ccc3c(c2)OCCO3)N1Cc1ccco1", "note": "(stereo not given)", "inhibition": "0.13%"}, {"smiles": "Cc1ccc(CN2CCNC(=O)C2CC(=O)NCc2csc(C(C)C)n2)cc1", "note": "(stereo not given)", "inhibition": "-0.36%"}, {"smiles": "O=C1N=C2SCCN2/C1=C\\c1c(Cl)cccc1Cl", "inhibition": "-0.73%"}, {"smiles": "CCc1ccc(N2CC(C(=O)Nc3ccc(S(=O)(=O)Nc4nccs4)cc3)CC2=O)cc1", "note": "(stereo not given)", "inhibition": "10.1%"}, {"smiles": "COc1ccc(NC2=CC(=S)NC(C)(C)C2)cc1", "inhibition": "-18.1%"}, {"smiles": "Cc1ccc(CNC(=O)Cc2cn(C)c3ccccc23)cc1", "inhibition": "-0.42%"}, {"smiles": "Cn1cnc([N+](=O)[O-])c1Sc1ccccc1", "inhibition": "7.04%"}, {"smiles": "COc1ccccc1C(=O)N1CCNC(=O)C1CC(=O)Nc1ccc(Cl)cc1", "note": "(stereo not given)", "inhibition": "1.41%"}, {"smiles": "O=C(Nc1cccnc1)c1cc2cc(Br)ccc2oc1=O", "inhibition": "3.93%"}, {"smiles": "Cc1ccc2nc(Nc3ncc4c(n3)CC(C)(C)CC4=O)nc(C)c2c1", "inhibition": "-5.46%"}, {"smiles": "Cc1cc(NC(=O)CCC(=O)N(CC(=O)NCC2CCCO2)c2ccccc2)no1", "note": "(stereo not given)", "inhibition": "18.5% (active)"}, {"smiles": "O=C(C[C@H]1C(=O)N(c2ccc(F)c(F)c2)C[C@@H]1Cc1ccccc1)Nc1ccccc1", "inhibition": "-7.8%"}, {"smiles": "Cc1nc2cc(S(=O)(=O)C(F)(F)F)ccc2s1", "inhibition": "0.85%"}, {"smiles": "CCCCOc1ccc(C(=O)NCC(=O)OCC(=O)N2CCN(S(=O)(=O)c3ccc(C)cc3C)CC2)cc1", "inhibition": "-7.59%"}, {"smiles": "CC(C)(CNC(=O)c1ccc(Cl)c(S(=O)(=O)N2CCc3ccccc3C2)c1)N1CCOCC1", "inhibition": "-11.2%"}, {"smiles": "Cc1ccc2c(c1)N(CC(=O)N1CCC(O)CC1)C(=O)CO2", "inhibition": "6.2%"}, {"smiles": "CCN(CC)CCNC(=O)c1ccc(NC(=O)c2c(F)cccc2Cl)cc1", "inhibition": "-3.23%"}, {"smiles": "CCC(C)CN1CCC(CO)(Cc2ccccc2Cl)CC1", "note": "(stereo not given)", "inhibition": "2.96%"}, {"smiles": "Cc1cc(C)cc(OCC(=O)NNC(=O)CCN2C(=O)c3ccccc3C2=O)c1", "inhibition": "-1.71%"}, {"smiles": "O=C(Nc1ccc2c(c1)CCC2)c1cccc(S(=O)(=O)Nc2ccccc2Cl)c1", "inhibition": "3.16%"}, {"smiles": "O=C(O)c1cccc(S(=O)(=O)Nc2ccc(O)cc2Sc2nc3ccccc3s2)c1", "inhibition": "20.3% (active)"}, {"smiles": "COC(=O)C1=NN(c2ccccc2)C2C(=O)N(c3ccccc3OC)C(=O)C12", "note": "(stereo not given)", "inhibition": "-2.73%"}, {"smiles": "O=C(NCc1ccccc1Cl)C1CCC(CNc2c(N3CCCCC3)c(=O)c2=O)CC1", "note": "(stereo not given)", "inhibition": "-11.6%"}, {"smiles": "O=C(NCCC1CCCCN1S(=O)(=O)c1ccc(Cl)cc1)C(=O)NCc1ccco1", "note": "(stereo not given)", "inhibition": "-6.03%"}, {"smiles": "COc1ccc(CNC(=O)CN2C(=O)c3ccccc3S2(=O)=O)cc1", "inhibition": "-0.78%"}, {"smiles": "O=S(=O)(c1ccccc1)c1nc(Cc2ccccc2)oc1N1CCOCC1", "inhibition": "-3.71%"}, {"smiles": "O=C(O[C@@H]1[C@H](Cc2ccccc2)NS(=O)(=O)[C@H]2C[C@@H]3C=C[C@]12O3)c1ccccc1Br", "inhibition": "-4.49%"}, {"smiles": "O=C(N[C@@H]1C/C=C\\C[C@@H](CC(=O)N(CCO)Cc2ccccc2)C(=O)N[C@H](Cc2ccccc2)COC1=O)OCC1c2ccccc2-c2ccccc21", "inhibition": "-7.62%"}, {"smiles": "O=C(O)CCCCOn1ccnc1", "inhibition": "-6.34%"}, {"smiles": "Cc1ccc(NC(=O)C2CCC(C(C)(C)C)CC2)cc1S(=O)(=O)N1CCOCC1", "note": "(stereo not given)", "inhibition": "-8.96%"}, {"smiles": "C=CCC1(C(=O)N(C)Cc2ccccc2)CCN(C(=O)OC(C)(C)C)CC1", "inhibition": "-8.43%"}, {"smiles": "CCCCn1c(N)c(N(CC(C)C)C(=O)c2cccc(S(=O)(=O)N3CC(C)OC(C)C3)c2)c(=O)[nH]c1=O", "note": "(stereo not given)", "inhibition": "-3.78%"}, {"smiles": "CCN(CC)S(=O)(=O)c1ccc(N2CCOCC2)c(NC(=O)C2CSC3(C)CCC(=O)N23)c1", "note": "(stereo not given)", "inhibition": "-5.18%"}, {"smiles": "CN(CCCC(=O)Nc1nccs1)S(=O)(=O)c1ccc(Cl)cc1", "inhibition": "-8.75%"}, {"smiles": "COc1cccc(N(CC(=O)NC2CCCCCC2)S(=O)(=O)c2ccccc2)c1", "inhibition": "-9.96%"}, {"smiles": "CC(C)c1cc(C(=O)N/N=C/c2ccoc2)c(O)c(C(C)C)c1", "inhibition": "-3.15%"}, {"smiles": "O=c1ccc2c(-c3ccccc3S(=O)(=O)O)c3ccc(O)c(O)c3oc-2c1O", "inhibition": "141% (active)"}, {"smiles": "O=S(=O)(Nc1ccc2nc(N3CCOCC3)sc2c1)c1ccccc1", "inhibition": "-15.4%"}, {"smiles": "Cc1c(CCOC(=O)CC23CC4CC(CC(C)(C4)C2)C3)sc[n+]1Cc1ccc([N+](=O)[O-])cc1", "inhibition": "-12.4% and -2.7%"}, {"smiles": "Cc1cc(NC(=O)CCC(=O)N(CC(=O)NC2CCCC2)c2ccc(F)cc2)no1", "inhibition": "-0.21%"}, {"smiles": "CC1CCCC(NC(=O)COC(=O)[C@@H]2CC(O)CN2S(=O)(=O)c2ccc3c(c2)OCCO3)C1C", "note": "(stereo not given in full)", "inhibition": "20.7% (active)"}, {"smiles": "Cc1ccc(S(=O)(=O)N2CC(O)C[C@H]2C(=O)OCC(=O)Nc2ccc(N3CCOCC3)cc2)cc1C", "note": "(stereo not given in full)", "inhibition": "-9.94%"}, {"smiles": "CN(C)c1ccc(NC(=O)CN2C3CCCC2CC(NC(=O)c2ccccc2)C3)cc1", "note": "(stereo not given)", "inhibition": "1.88%"}, {"smiles": "COc1ccc(C(CNC(=O)c2cc(S(=O)(=O)Nc3cccc(C)c3)ccc2C)N2CCCC2)cc1", "note": "(stereo not given)", "inhibition": "-1.95%"}, {"smiles": "COc1cc(OC)cc(C(=O)NCC(=O)OCC(=O)NC(C)CCc2ccccc2)c1", "note": "(stereo not given)", "inhibition": "-1.01%"}, {"smiles": "O=C(Nc1ccc(Br)cc1F)C1CC(=O)N(C2CCCCC2)C1", "note": "(stereo not given)", "inhibition": "-4.05%"}, {"smiles": "OCCC1CN(Cc2ccc(Oc3ncccn3)cc2)CCN1CCc1ccccc1", "note": "(stereo not given)", "inhibition": "-5.37%"}, {"smiles": "Cc1ccc(NC(=O)NC2CCCCC2)cc1S(=O)(=O)N1CCOCC1", "inhibition": "21.9% (active)"}, {"smiles": "Cn1c(N)cc(=O)n(C)c1=S", "inhibition": "1.39%"}, {"smiles": "N=c1n(Cc2ccc(Cl)cc2)c2ccccc2n1CC(O)c1ccco1", "note": "(stereo not given)", "inhibition": "-16.9%"}, {"smiles": "Cc1ccc2c(cnn2C(=O)CCC(=O)NC2CCCC2)c1", "inhibition": "6.54%"}, {"smiles": "O=C(NCCC1CCCCN1S(=O)(=O)c1ccc(F)cc1)C(=O)NC1CC1", "note": "(stereo not given)", "inhibition": "-3.06%"}, {"smiles": "Cc1cc(C(=O)Nc2ccc(C)c(S(=O)(=O)N3CCOCC3)c2)c2ccccc2n1", "inhibition": "5.27%"}, {"smiles": "O=C(c1ccco1)N1CCN(C(=S)Nc2cc(F)cc(F)c2)CC1", "inhibition": "-7.48%"}, {"smiles": "Cc1csc(/N=C/N(C)C)c1C#N", "inhibition": "5.98%"}, {"smiles": "Cc1oc2cc(Br)c(O)c(Br)c2c1C(=O)c1ccccc1", "inhibition": "-3.49%"}, {"smiles": "CSCC[C@H](NC(=O)N1CCn2c1nc1ccccc12)C(=O)NC1CCCCC1", "inhibition": "-6.71%"}, {"smiles": "O=c1oc2ccc(C#CC3(O)CCCCC3)cc2cc1-n1cc(-c2ccsc2)nn1", "inhibition": "3.02%"}, {"smiles": "COC(=O)c1ccc(COC(=O)CNC(=O)c2cccc(OC)c2)o1", "inhibition": "-10.2%"}, {"smiles": "CCCCC(NC(=O)c1cccc(Br)c1)C(=O)O", "note": "(stereo not given)", "inhibition": "-10.9%"}, {"smiles": "CC1CN(S(=O)(=O)c2cccc(C(F)(F)F)c2)CN1C(=O)N1CCOCC1", "note": "(stereo not given)", "inhibition": "9.08%"}, {"smiles": "Cc1nc2ccc(S(=O)(=O)NCC(=O)O)cc2s1", "inhibition": "-1.72%"}, {"smiles": "Cc1cc(C)n(Cc2cnc(N3CCOCC3)s2)n1", "inhibition": "9.55%"}, {"smiles": "CC(C(=O)NC1CCCCC1)N1C(=O)c2cccc3cccc1c23", "note": "(stereo not given)", "inhibition": "5.31%"}, {"smiles": "O=C(COC(=O)c1ccc(NS(=O)(=O)c2cccs2)cc1O)Nc1ccc(F)cc1", "inhibition": "-3.11%"}, {"smiles": "CCCC/S(C)=N/S(=O)(=O)c1ccc(C)cc1", "note": "(stereo not given)", "inhibition": "-2.27%"}, {"smiles": "CN(c1ccccc1)S(=O)(=O)c1cccc(NC(=O)Cc2ccc(Cl)cc2)c1", "inhibition": "11.1%"}, {"smiles": "COc1ccc(/C=C(/NC(=O)c2ccccc2)C(=O)Nc2cccc(C(=O)O)c2)cc1", "inhibition": "-3.42%"}, {"smiles": "Cc1ccc(S(=O)(=O)Cn2nnnc2CN2CCN(Cc3ccc4c(c3)OCO4)CC2)cc1", "inhibition": "-16.1%"}, {"smiles": "CC(NC(=O)COC(=O)C1CCN(S(=O)(=O)c2ccccc2C(F)(F)F)CC1)c1ccccc1", "note": "(stereo not given)", "inhibition": "-5.89%"}, {"smiles": "Cc1ccc(NC2=C(Cl)C(=O)OC2OC(=O)c2ccccc2C)cc1", "note": "(stereo not given)", "inhibition": "5.74%"}]}]}
